Test systems include NCI-H23 lung; NCI-H226 lung; NCI-H322M lung; HOP-62 NSCLC; NCI-H460 lung; HOP-92 NSCLC; NCI-H522 lung; A549/ATCC NSCLC; 786-0 renal; COLO 205 colon; DU-145 prostate; K-562 leukemia; MALME-3M melanoma; MDA-MB-231 breast; RXF 393 renal; SF-268 CNS; SF-295 CNS; SF-539 CNS; UACC-257 melanoma; M14 melanoma.
Experiment in all cases: NCI-60 one-dose screen, 48 h (100 = growth as untreated, 0 = no growth, -100 = all killed)
Holding throughout (settings): 10 µM unless noted

This is part of a sample that, as a whole, favours compounds with a hit. Of some 83,000 tested, about 20% had one in any assay.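 Results are percent growth after 48 hours of single-concentration exposure. 100 means growth as in untreated cells, lower positive values show inhibition; negative values down to -100 show cell death.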 Values without a mark were called inactive. Calls of active or inactive are those of the source. The calls were made as follows: active = growth percent below 10; inactive = the rest.

As for `CCN1CCN(C(=O)[C@]23CCC(C)(C)C[C@@H]2C2=CC[C@@H]4[C@@]5(C)CCC(=O)C(C)(C)[C@@H]5CC[C@@]4(C)[C@]2(C)CC3)CC1`, the growth with NCI-H23 lung was 64.9%; in the assay on NCI-H226 lung, 71%; in the assay with NCI-H322M lung, 81.2%; in the assay on HOP-62 NSCLC, 78.8%; in the assay on NCI-H460 lung it was 25.5%; with HOP-92 NSCLC, 44.9%. In addition, the growth is 44.7% in the assay on NCI-H522 lung; 46.1% in the assay on A549/ATCC NSCLC; 50.5% in the assay with 786-0 renal; 44.2% in the assay on COLO 205 colon; 76.6% with DU-145 prostate; 21.1% in the assay with K-562 leukemia. Besides, the growth in the assay with MALME-3M melanoma was 40.5%; in the assay on MDA-MB-231 breast it was 56.5%; in the assay with RXF 393 renal, 61%; with SF-268 CNS it was 41.5%; in the assay on SF-295 CNS, 76.3%; with SF-539 CNS, 48.9%. For the same compound, the growth with UACC-257 melanoma was 32.8%; with M14 melanoma it was 57.1%.
For `CC(=O)Oc1ccc(/C(=C(\C)c2ccc(Cl)cc2)c2ccc(OCCN3CCCCC3)cc2)cc1`, the growth was 46.9% with NCI-H23 lung; 70.7% with NCI-H226 lung; 84.7% in the assay with NCI-H322M lung; 52.8% in the assay with HOP-62 NSCLC; 20.2% in the assay on NCI-H460 lung; 49.4% in the assay with HOP-92 NSCLC. Also, the growth is 21.2% in the assay on NCI-H522 lung; 31.7% in the assay with A549/ATCC NSCLC; -35.5% (active) with 786-0 renal; -52.4% (active) in the assay on COLO 205 colon; 61.9% with DU-145 prostate; -47% (active) in the assay on K-562 leukemia. The growth in the assay on MALME-3M melanoma is -6.44% (active); in the assay on MDA-MB-231 breast, 50.8%; in the assay with RXF 393 renal, 29.3%; in the assay on SF-268 CNS, 58.6%; with SF-295 CNS, 9.07% (active); with SF-539 CNS, 28.2%. Further, in the assay with UACC-257 melanoma, the growth was -34.9% (active).
In the case of `O=C(CSc1nc2ccc([N+](=O)[O-])cc2[nH]1)Nc1ccc([N+](=O)[O-])cc1`, the growth was 0.139% (active) in the assay with NCI-H23 lung; 6.55% (active) with NCI-H226 lung; 43.9% with NCI-H322M lung; 36.2% with HOP-62 NSCLC; 15.4% in the assay with NCI-H460 lung; -26.8% (active) in the assay on HOP-92 NSCLC. The growth with NCI-H522 lung is -3.09% (active); in the assay on A549/ATCC NSCLC, 24.4%; in the assay with 786-0 renal, 24.1%; in the assay with COLO 205 colon, 21.4%; with DU-145 prostate, 31.6%; with K-562 leukemia, 14.3%. In addition, the growth in the assay with MALME-3M melanoma was 1.83% (active); in the assay on MDA-MB-231 breast it was 33.3%; in the assay on RXF 393 renal, 29%; with SF-268 CNS it was 27%; in the assay on SF-295 CNS it was 21.2%; in the assay on SF-539 CNS, 41.5%. In the assay with UACC-257 melanoma, the growth was 9.35% (active).
Consider `Cc1sc2nc(NCCc3c[nH]c4ccc(Cl)cc34)[nH]c(=O)c2c1C`, for which the growth in the assay on NCI-H23 lung is 61.6%; in the assay on NCI-H226 lung, 70.6%; in the assay with NCI-H322M lung, 61.2%; in the assay on HOP-62 NSCLC it was 34.7%; in the assay on NCI-H460 lung, 18.6%; with HOP-92 NSCLC it was 46%. Moreover, the growth in the assay with NCI-H522 lung was -23.9% (active); with A549/ATCC NSCLC, 0.107% (active); in the assay with 786-0 renal, 56.5%; in the assay with COLO 205 colon, 22.3%; in the assay on DU-145 prostate it was 62.2%; with K-562 leukemia, 22.3%. Moreover, the growth was 60.2% in the assay with MALME-3M melanoma; 31.1% in the assay on MDA-MB-231 breast; 7.63% (active) with RXF 393 renal; 15.5% with SF-268 CNS; 50.7% in the assay with SF-295 CNS; 40.1% in the assay on SF-539 CNS. Moreover, in the assay with UACC-257 melanoma, the growth is 32.6%.
In the case of `C1CCC([PH+](C2CCCCC2)C2CCCCC2[PH+](C2CCCCC2)C2CCCCC2)CC1.[Au].[CH-]1CCCCC1C1CCCC[N-]1` (stereo not given), the growth with NCI-H23 lung is -31% (active); in the assay with NCI-H226 lung, -35.1% (active); in the assay with NCI-H322M lung it was -52% (active); in the assay with HOP-62 NSCLC, -39.9% (active); in the assay with NCI-H460 lung, -69.8% (active); in the assay on HOP-92 NSCLC it was -38.5% (active). Further, the growth was -51% (active) in the assay on NCI-H522 lung; -56.8% (active) with A549/ATCC NSCLC; -64.6% (active) in the assay with 786-0 renal; -62% (active) in the assay on COLO 205 colon; -52.8% (active) with DU-145 prostate; -0.185% (active) with K-562 leukemia. Moreover, the growth in the assay with MALME-3M melanoma is -44.3% (active); with MDA-MB-231 breast, -27.6% (active); in the assay with RXF 393 renal, -92.4% (active); with SF-268 CNS, -55% (active); in the assay on SF-295 CNS, -42.9% (active); in the assay with SF-539 CNS, -90.4% (active). For the same compound, the growth in the assay with UACC-257 melanoma was -53.8% (active); with M14 melanoma it was -41.3% (active).
For the compound `COc1ccc(C/C(C)=C(\c2ccc(Cl)cc2)c2ccc(OCCN3CCCCC3)cc2)cc1`, the growth is 91.9% in the assay on NCI-H23 lung; 86.5% with NCI-H226 lung; 96.7% in the assay on NCI-H322M lung; 102% in the assay with HOP-62 NSCLC; 101% in the assay on NCI-H460 lung; 87.9% in the assay with HOP-92 NSCLC. Besides, the growth in the assay on NCI-H522 lung is 87.3%; with A549/ATCC NSCLC, 98.1%; with 786-0 renal, 93.8%; in the assay on COLO 205 colon it was 95.3%; with DU-145 prostate it was 110%; in the assay with K-562 leukemia, 67.3%. Further, the growth is 106% with MALME-3M melanoma; 93.3% in the assay with MDA-MB-231 breast; 85.1% in the assay on RXF 393 renal; 99.6% with SF-268 CNS; 101% in the assay on SF-295 CNS; 93.6% with SF-539 CNS. Besides, the growth in the assay on UACC-257 melanoma was 104%.
With `N#CC1=C(N)Oc2c(sc3c(Br)cccc23)C1c1ccc(Cl)cc1` (stereo not given), the growth was 17.2% with NCI-H23 lung; 39.7% in the assay on NCI-H226 lung; 36.1% in the assay with NCI-H322M lung; 14.3% in the assay with HOP-62 NSCLC; 8.2% (active) with NCI-H460 lung; 35.6% with HOP-92 NSCLC. Moreover, the growth in the assay on NCI-H522 lung was -26.8% (active); in the assay with A549/ATCC NSCLC, 1.31% (active); with 786-0 renal, 5.59% (active); in the assay on COLO 205 colon it was -42.2% (active); in the assay on DU-145 prostate, 20%; in the assay with K-562 leukemia, 7.37% (active). In addition, the growth with MALME-3M melanoma is 50.4%; in the assay with MDA-MB-231 breast it was 9.21% (active); in the assay on RXF 393 renal it was -18% (active); with SF-268 CNS it was 20.2%; in the assay on SF-295 CNS, 6.9% (active); in the assay on SF-539 CNS, -38.2% (active). Besides, the values for the growth in the assay on UACC-257 melanoma and in the assay on M14 melanoma were 64% and 1.7% (active), respectively.
For `CS(=O)(=O)Nc1cncc(-c2ccc3ncnc(Nc4cncc(Cl)c4)c3c2)c1`, the growth in the assay on NCI-H23 lung was 80%; in the assay on NCI-H226 lung, 80.8%; in the assay with NCI-H322M lung, 71.7%; in the assay on HOP-62 NSCLC it was 73.4%; in the assay with NCI-H460 lung it was 103%; in the assay on HOP-92 NSCLC it was 31.5%. Also, the growth in the assay on NCI-H522 lung is 50.2%; in the assay with A549/ATCC NSCLC it was 81.7%; with 786-0 renal it was 82.3%; in the assay on COLO 205 colon, 93.8%; in the assay with DU-145 prostate, 88.4%; in the assay on K-562 leukemia, 100%. Besides, the growth in the assay with MALME-3M melanoma was 65.1%; in the assay on MDA-MB-231 breast, 77.1%; in the assay on RXF 393 renal, 87.3%; in the assay with SF-268 CNS it was 68.1%; with SF-295 CNS, 97.1%; in the assay with SF-539 CNS, 74.6%. The growth in the assay on UACC-257 melanoma was 67.9%.

For the origin of these results see PubChem BioAssay (NCI).
